Drawing on PubChem BioAssay (NCI), this text covers growth inhibition for 40 compounds.

About 79,000 compounds went through this panel and 15% of them were active in at least one assay; those are over-represented in the sample as a whole. Activity calls are given as the source filed them. Rule as the data show it: active = growth inhibition above about 70%; inactive = the rest.

One assay in a line: NCI Yeast Anticancer Drug Screen. Data for the cln2 rad14 strain (AID 165).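 Also: 0% = growth equal to vehicle treated cultures.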 The note with it: S. cerevisiae cln2 rad14 strain, at 50.0 µM, stronger effect = higher value. An outline of the steps:
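Growth inhibition, relative to vehicle-treated controls, is the read-out. The test organism is a yeast strain with defined genetic alterations, cln2 rad14.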
In the case of `Cc1ccc(NC(=O)CC2C(=O)Nc3ccccc3S2=O)c(C)c1` (stereo not given), the growth inhibition is 20.4% (inactive).

Consider `Nc1nc(-c2ccc3c(ccc4ccccc43)c2)cs1`, for which the growth inhibition is -46.3% (inactive).

Turning to `COC(=O)C(=O)CC(=O)CCn1ncc(Cl)c(Cl)c1=O`, the growth inhibition was 6.45% (inactive).

`O=C(CCN1CCCCC1)c1cc2cc([N+](=O)[O-])ccc2oc1=O`: the growth inhibition was -17.8% (inactive).

For the compound `CCOC(=O)C1CN(CCc2ccccc2)CCC1=O` (stereo not given), the growth inhibition was 16.5% (inactive).

Consider `NC(CCS(N)(=O)=O)C(=O)O` (stereo not given), for which the growth inhibition was -2.7% (inactive).

On to `Cc1cc(C(N)=O)no1`, for which the growth inhibition was -10% (inactive).

Regarding `BrC1CC2CCCCC2CC1Br` (stereo not given), the growth inhibition was -9.75% (inactive).

Regarding `C1CCSCCCCSCCCCSCCCCSC1`, the growth inhibition is 6.5% (inactive).

Turning to `O=c1[nH]c2cc(Cl)c([N+](=O)[O-])cc2c2ccccc12`, the growth inhibition was -42% (inactive).

Take `CC(C)(C)C(=O)O[C@H]1C=C[C@@H](O)[C@@H]2[C@H]1[C@@H]1C=C[C@H]2C1`: the growth inhibition is 11.6% (inactive).

As to `Cc1cc(N=Nc2cc(Br)cc(Br)c2)cc(C)c1N`, the growth inhibition was -12.2% (inactive).

As for `CN1CCC(CC(O)(c2ccccc2)C2CCCCC2)C1` (stereo not given), the growth inhibition was -24.4% (inactive).

For the compound `CCc1ccccc1NC(C)=O`, the growth inhibition is -5.2% (inactive).

`CC(C)(C)C(=O)Oc1ccc[nH]c1=O`: the growth inhibition was -27.6% (inactive).

`CC1=CC(=O)OC(=O)/C1=C/c1ccc(N(C)C)cc1`: the growth inhibition is 19.7% (inactive).

Take `Cc1sc2c(c1C)C(=O)c1cccn1-2`: the growth inhibition is -2.8% (inactive).

For the compound `CC1=NN(c2nc(N)nc(CCl)n2)CC1`, the growth inhibition is 21.9% (inactive).

`O=C(CNS(=O)(=O)c1ccccc1)c1ccc(Cl)cc1Cl`: the growth inhibition was 22.3% (inactive).

In the case of `O=C(NCc1cccnc1)Nc1cccc2c(NC(=O)NCc3cccnc3)cccc12`, the growth inhibition was 14.5% (inactive).

As for `Nc1c(I)cc(C(=O)O)c(O)c1I`, the growth inhibition was 4.65% (inactive).

On to `CC(C)=CCC\C(C)=C/C=C/C(C)=C\C=C\C(C)=C/C=C/C=C(C)\C=C\C=C(C)/C=C/C=C(/C)CCC=C(C)C`, for which the growth inhibition is 30.9% (inactive).

Take `S=c1cc(S)sc2c1c(=S)sc1nc3ccccn3c(=S)c12`: the growth inhibition was 18% (inactive).

Take `NS(=O)(=O)c1cc2c(cc1Cl)NC(C(=O)NNC(=O)c1ccncc1)=NS2(=O)=O`: the growth inhibition is 1.3% (inactive).

As for `CC1CCN(C(=O)Nc2ccccc2)CC1`, the growth inhibition is -51.3% (inactive).

Regarding `CCOc1nc(N)nc(C)c1N=Nc1ccccc1OC`, the growth inhibition was 35.9% (inactive).

As to `COc1cc(/C=N/NC(=O)Cc2cccc3ccccc23)ccc1O`, the growth inhibition was -5.3% (inactive).

As to `CCOC(=O)NC(=Cc1ccccn1)c1ccc(Cl)cc1` (mixture of isomers), the growth inhibition is -0.7% (inactive).

For `COC(=O)[C@]1(C)CCC[C@]2(C)C3=C[C@@H](O)[C@@]4(C(C)C)O[C@H]4[C@]3(O)CC[C@@H]12`, the growth inhibition was -2.7% (inactive).

`CC(=O)CC(=O)Nc1ccc(NC(=O)CC(C)=O)cc1`: the growth inhibition is -0.55% (inactive).

Take `CC(=NNC(=S)Nc1ccccc1)c1cccc(C(C)=NNC(=S)Nc2ccccc2)n1`: the growth inhibition is 2.65% (inactive).

Regarding `COc1ccccc1NC(=S)NCCO`, the growth inhibition is 0.8% (inactive).

Consider `CCOC(=O)c1c[nH]c2cc(Cl)ccc2c1=O`, for which the growth inhibition was 7.9% (inactive).

On to `O=c1[nH]cc(S)c(=O)[nH]1`, for which the growth inhibition was -9.35% (inactive).

For the compound `CN(C)CCn1cnc2sc3ccccc3c21`, the growth inhibition is 24% (inactive).

As to `Nc1c(OCc2ccccc2)cccc1C(=O)O`, the growth inhibition was -47.5% (inactive).

Consider `CC(=O)C1C(=O)C(=O)N(CCN2C(=O)C(=O)C(C(C)=O)C2=O)C1=O` (stereo not given), for which the growth inhibition was -26.2% (inactive).

As to `CC(=Nc1ccccc1)Nc1ccccc1`, the growth inhibition was -20.6% (inactive).

Regarding `O=[N+]([O-])c1ccc(Br)cc1`, the growth inhibition was 16.2% (inactive).

Regarding `CS(=O)(=O)OC1C(O)C(O)OC(CO)C1O` (stereo not given), the growth inhibition was -49.7% (inactive).

A short description of another assay: NCI Yeast Anticancer Drug Screen. Data for the bub3 strain (AID 167). The note with it: S. cerevisiae bub3 mutant strain, at 50.0 µM, stronger effect = higher value. An outline of the steps: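 Mutant yeast screening strain plus compound; vehicle-treated cultures serve as the 0% inhibition reference.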
Consider `Cc1ccc(NC(=O)CC2C(=O)Nc3ccccc3S2=O)c(C)c1` (stereo not given), for which the growth inhibition was 15.8% (inactive).

For the compound `Nc1nc(-c2ccc3c(ccc4ccccc43)c2)cs1`, the growth inhibition was 47.7% (inactive).

For the compound `COC(=O)C(=O)CC(=O)CCn1ncc(Cl)c(Cl)c1=O`, the growth inhibition was -13.6% (inactive).

For `O=C(CCN1CCCCC1)c1cc2cc([N+](=O)[O-])ccc2oc1=O`, the growth inhibition is 47% (inactive).

Regarding `CCOC(=O)C1CN(CCc2ccccc2)CCC1=O` (stereo not given), the growth inhibition is 42.8% (inactive).

On to `NC(CCS(N)(=O)=O)C(=O)O` (stereo not given), for which the growth inhibition is 5.5% (inactive).

Consider `Cc1cc(C(N)=O)no1`, for which the growth inhibition was 3.9% (inactive).

For `BrC1CC2CCCCC2CC1Br` (stereo not given), the growth inhibition was 8.8% (inactive).

Take `C1CCSCCCCSCCCCSCCCCSC1`: the growth inhibition is 16.9% (inactive).

In the case of `O=c1[nH]c2cc(Cl)c([N+](=O)[O-])cc2c2ccccc12`, the growth inhibition is -11.2% (inactive).

As for `CC(C)(C)C(=O)O[C@H]1C=C[C@@H](O)[C@@H]2[C@H]1[C@@H]1C=C[C@H]2C1`, the growth inhibition is 55.9% (inactive).

Regarding `Cc1cc(N=Nc2cc(Br)cc(Br)c2)cc(C)c1N`, the growth inhibition was 3.55% (inactive).

In the case of `CN1CCC(CC(O)(c2ccccc2)C2CCCCC2)C1` (stereo not given), the growth inhibition is 4.2% (inactive).

On to `CCc1ccccc1NC(C)=O`, for which the growth inhibition was 0.25% (inactive).

`CC(C)(C)C(=O)Oc1ccc[nH]c1=O`: the growth inhibition is -13.7% (inactive).

Turning to `CC1=CC(=O)OC(=O)/C1=C/c1ccc(N(C)C)cc1`, the growth inhibition is 23% (inactive).

For `Cc1sc2c(c1C)C(=O)c1cccn1-2`, the growth inhibition was -13.9% (inactive).

Consider `CC1=NN(c2nc(N)nc(CCl)n2)CC1`, for which the growth inhibition is 11.5% (inactive).

For the compound `O=C(CNS(=O)(=O)c1ccccc1)c1ccc(Cl)cc1Cl`, the growth inhibition is 54.5% (inactive).

On to `O=C(NCc1cccnc1)Nc1cccc2c(NC(=O)NCc3cccnc3)cccc12`, for which the growth inhibition is -0.05% (inactive).

Take `Nc1c(I)cc(C(=O)O)c(O)c1I`: the growth inhibition was -5.75% (inactive).

Regarding `CC(C)=CCC\C(C)=C/C=C/C(C)=C\C=C\C(C)=C/C=C/C=C(C)\C=C\C=C(C)/C=C/C=C(/C)CCC=C(C)C`, the growth inhibition is -30.6% (inactive).

Consider `S=c1cc(S)sc2c1c(=S)sc1nc3ccccn3c(=S)c12`, for which the growth inhibition is 24.6% (inactive).

With `NS(=O)(=O)c1cc2c(cc1Cl)NC(C(=O)NNC(=O)c1ccncc1)=NS2(=O)=O`, the growth inhibition is -11.9% (inactive).

Regarding `CC1CCN(C(=O)Nc2ccccc2)CC1`, the growth inhibition was -6.05% (inactive).

As for `CCOc1nc(N)nc(C)c1N=Nc1ccccc1OC`, the growth inhibition is 11.5% (inactive).

Regarding `COc1cc(/C=N/NC(=O)Cc2cccc3ccccc23)ccc1O`, the growth inhibition was 39.4% (inactive).

Consider `CCOC(=O)NC(=Cc1ccccn1)c1ccc(Cl)cc1` (mixture of isomers), for which the growth inhibition is 4.25% (inactive).

Regarding `COC(=O)[C@]1(C)CCC[C@]2(C)C3=C[C@@H](O)[C@@]4(C(C)C)O[C@H]4[C@]3(O)CC[C@@H]12`, the growth inhibition was -8.25% (inactive).

For the compound `CC(=O)CC(=O)Nc1ccc(NC(=O)CC(C)=O)cc1`, the growth inhibition is -23.5% (inactive).

Turning to `CC(=NNC(=S)Nc1ccccc1)c1cccc(C(C)=NNC(=S)Nc2ccccc2)n1`, the growth inhibition was -2.3% (inactive).

`COc1ccccc1NC(=S)NCCO`: the growth inhibition is 21.1% (inactive).

Consider `CCOC(=O)c1c[nH]c2cc(Cl)ccc2c1=O`, for which the growth inhibition is 15.3% (inactive).

`O=c1[nH]cc(S)c(=O)[nH]1`: the growth inhibition was -9.7% (inactive).

`CN(C)CCn1cnc2sc3ccccc3c21`: the growth inhibition is -6.35% (inactive).

With `Nc1c(OCc2ccccc2)cccc1C(=O)O`, the growth inhibition is -40.5% (inactive).

Regarding `CC(=O)C1C(=O)C(=O)N(CCN2C(=O)C(=O)C(C(C)=O)C2=O)C1=O` (stereo not given), the growth inhibition is -5.9% (inactive).

Turning to `CC(=Nc1ccccc1)Nc1ccccc1`, the growth inhibition was 4.7% (inactive).

With `O=[N+]([O-])c1ccc(Br)cc1`, the growth inhibition was -2.3% (inactive).

Consider `CS(=O)(=O)OC1C(O)C(O)OC(CO)C1O` (stereo not given), for which the growth inhibition is 5.75% (inactive).
